# Reference: PubChem BioAssay AID651815 (National Center for Advancing Translational Sciences (NCATS), 2012)
# Among all 2,100 compounds or so, about 1,100 (52%) were called active. Roughly 29% stayed inconclusive and do not appear here. So high a share suggests a set chosen from earlier hits. The list shows a part of the results. A number with no mark means an inactive call. Calls come from the whole dose curve; as a rule, active = well fitted inhibition curve with a large enough effect; inconclusive = small, poorly fitted or top-dose-only effect; inactive = no such curve, though single readings can be large or run the other way.
# Biological target: DNA dC->dU-editing enzyme APOBEC-3F (Homo sapiens) (UniProt Q8IUX4)
# Assay: qHTS for inhibitors of Vif-A3F interactions: Cherry picks counterscreen; note: nearly all actives have a fitted effect of over 65% in size
# Settings: HeLa A3F-eYFP/Vif cells, eYFP fluorescence, 24 h; series mostly up to 46.1 µM; activity, negative = inhibitor: at the top concentration
# Method in brief: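 Rescue of Vif-driven A3F-eYFP degradation read as cellular eYFP fluorescence after 24 h compound exposure (several concentrations) in stable HeLa cells; MG132 (2 mM stock) as positive control.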
# % is set by controls: 0 for no effect and ±100 for the full control effect; potency is the fitted concentration of half-maximal effect.
# Sequence of DNA dC->dU-editing enzyme APOBEC-3F (Homo sapiens) (Q8IUX4 whole entry, looked up): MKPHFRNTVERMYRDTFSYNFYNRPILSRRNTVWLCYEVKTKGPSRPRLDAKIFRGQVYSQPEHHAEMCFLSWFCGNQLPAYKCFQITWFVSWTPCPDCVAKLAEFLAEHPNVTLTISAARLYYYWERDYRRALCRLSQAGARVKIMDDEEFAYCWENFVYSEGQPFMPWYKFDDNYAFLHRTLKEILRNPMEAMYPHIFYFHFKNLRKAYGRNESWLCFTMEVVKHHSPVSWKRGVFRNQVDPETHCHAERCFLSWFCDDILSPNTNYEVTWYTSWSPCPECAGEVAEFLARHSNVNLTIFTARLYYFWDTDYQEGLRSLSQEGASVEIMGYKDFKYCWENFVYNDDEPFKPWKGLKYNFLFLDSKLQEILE
Structure (SMILES),Potency,"activity, negative = inhibitor"
O=C(NCC1CCCO1)c1nn2c(C(F)(F)F)cc(-c3cc(Br)cs3)nc2c1Br (centres undefined),11.6 µM (active),
O=C(c1[nH]c(C(F)(F)F)nc1-c1ccccc1)N1CCN(c2cccc(C(F)(F)F)n2)CC1,2.8 µM (active),
N#C/C(=C\c1ccc([N+](=O)[O-])o1)c1nc2ccccc2[nH]1,8.2 µM (active),
CCn1c(CNC(=O)c2cc(OC)c(OC)c(OC)c2)cc2cc(C)ccc21,,13.7%
COc1ccc(S(=O)(=O)N2N=C(C)Oc3ccccc3C2=O)cc1,3.14 µM (active),
O=C(NC1CC1)c1cccc2c1C(=O)c1ccc(N3CCC(Cc4ccccc4)CC3)cc1S2(=O)=O,18.4 µM (active),
NNC(=O)c1oc2nc(-c3ccccc3)cc(-c3ccco3)c2c1N,16.4 µM (active),
COc1ccc(OC)c(-c2cc(-c3cccnc3)nc(N)c2C#N)c1,3.53 µM (active),
COC(=O)c1cc(C(=O)N2CCN(c3ccccc3OC)CC2)cc([N+](=O)[O-])c1,3.96 µM (active),
CCn1c(CNC(=O)C23CC4CC(CC(C4)C2)C3)nnc1SCC(=O)Nc1ccc(OC)cc1,,0.0525%
Cc1cc(C)c(S(=O)(=O)Oc2ccccc2[N+](=O)[O-])c(C)c1,6.27 µM (active),
CCn1c(O)c(/C=N/N=C/c2ccc(OC)cc2)c2cc(C3=NNC(=O)CC3)ccc21,6.51 µM (active),
CCCOc1cc(N(CC)CC)ccc1/C=C(/C#N)c1nc2ccc(C)cc2[nH]1,,4.05%
Cc1ccc2nc(/C(C#N)=C\c3ccc([N+](=O)[O-])o3)[nH]c2c1,10.3 µM (active),
Cc1cccc(CN2C(=O)N/C(=C/c3ccc(C)s3)C2=O)c1,12.5 µM (active),
CCN(C)c1ccc(/C=C/c2ccnc3ccccc23)cc1,23.1 µM (active),
COc1ccccc1-c1noc(-c2ccc(NCc3ccco3)c([N+](=O)[O-])c2)n1,18.4 µM (active),
CC(C)n1c(O)c(N=Nc2ccc(Cl)nn2)c2ccccc21,18.4 µM (active),
O=C(N/N=C/c1ccc(Cl)cc1)c1cc2c(s1)-c1ccccc1CC2,5.59 µM (active),
CCc1cc[n+](-c2nc3ccccc3nc2[N-]S(=O)(=O)c2ccc(Br)s2)cc1,8.2 µM (active),
O=S(=O)(Nc1ccc(C(O)(C(F)(F)F)C(F)(F)F)cc1)c1ccc(Cl)c2nonc12,,-13.6% [at 36.9 µM]
CN(C)c1ccc(/C=C/c2nc3ccccc3c(=O)n2CCO)cc1,23.1 µM (active),

Structure (SMILES),Potency,"activity, negative = inhibitor"
CCCC1=[N+](CC(=O)c2ccc(Br)cc2)CCn2cccc21,,-9.63%
CO/N=C\CC(=O)Nc1ccc(Cl)c(Cl)c1,9.94 µM (active),
CN(C)CCCN(C(=O)/C=C/c1cccs1)c1nc2ccc(F)cc2s1,,-13.7%
CC(=O)c1cccc(-c2ccnc3c2CC(C(=O)NCc2ccc(F)c(F)c2)O3)c1 (centres undefined),3.96 µM (active),
COc1ccc(NC(=O)c2ccc3c(c2)c(C)c(C)n3Cc2ccc(F)cc2)cc1,4.61 µM (active),
CCOC(=O)Nc1ccc2nc(-c3cscn3)[nH]c2c1,5.59 µM (active),
CN1CCN(c2ccc([N+](=O)[O-])cc2C(=O)c2ccc(Br)cc2)CC1,4.98 µM (active),
CCN1/C(=C/c2ccc3ccccc3[n+]2CC)C=Cc2ccccc21,,-22.3%
CCOc1cc(/C=C2/SC(=S)N(CC3CCCO3)C2=O)ccc1O (centres undefined),14.6 µM (active),
CCCCCCN1C[C@H](O)[C@@H](n2cc(COC(=O)c3ccccc3)nn2)C[C@@H]1c1ccc(C)cc1,,-0.577%
CC(=O)c1cccc(NC(=O)C2CCCN(S(=O)(=O)c3cccc4nonc34)C2)c1 (centres undefined),,0.106%
CC(C)CN(CC(C)C)c1ccc(/C=C/c2ccnc3ccccc23)cc1,20.6 µM (active),
CCc1cccc2c(C(O)c3c[nH]c4ccccc34)c[nH]c12 (centres undefined),20.6 µM (active),
CC(C)(C)C(=O)c1sc2nc(-c3cccs3)cc(C(F)(F)F)c2c1N,1.84 µM (active),
CCN(CC)c1ccc(/C=C(/C#N)c2nc3ccccc3[nH]2)c(OC(C)C)c1,0.366 µM (active),
COc1cc2c(cc1OC)CN(C(=O)c1cc(=O)c3ccccc3o1)CC2,11.2 µM (active),
O=C(C(=O)N1CCN(c2ccccc2Cl)CC1)c1c[nH]c2ccccc12,,-0.112% [at 36.9 µM]
COc1cccc(N=C2NC(=O)/C(=C/c3cc([N+](=O)[O-])ccc3O)S2)c1,,-25.7%
CCN(Cc1ccccc1)c1ccc(/C=C(\C#N)c2ccccn2)cc1,,-14.8%
CC(=O)n1c2ccccc2c2nc3ccccc3nc21,5.8 µM (active),
CCOC(=O)c1sc2cc([N+](=O)[O-])cc(SCC(C)C)c2c1N,2.31 µM (active),
CCOc1ccccc1C1CC(=O)NC2=C1C(=O)CCC2 (centres undefined),12.5 µM (active),

Structure (SMILES),Potency,"activity, negative = inhibitor"
Cc1ccc(N/C(N)=N/c2nc(CSc3nnc(C)s3)cc(=O)[nH]2)c(C)c1,1.77 µM (active),
CC1(C)Cc2nc3sc4c(SCC(=O)NCc5ccco5)ncnc4c3cc2CO1,5.59 µM (active),
Cc1cccc(CSc2cccc3cccnc23)c1,,-23.1% [at 36.9 µM]
O=C(CCl)N1c2ccccc2Oc2ccc3ccccc3c21,14 µM (active),
CCSc1ncc(Cl)c(C(=O)N2CCN(c3ccccc3OC)CC2)n1,2.06 µM (active),
Cc1ccc(CNC(=O)c2cccc3c2C(=O)c2ccc(N4CCC(C)CC4)cc2S3(=O)=O)cc1,14.6 µM (active),
Cc1sc(-c2cc3c([nH]c2=O)CC(c2ccccc2)CC3=O)nc1-c1ccc(Cl)cc1 (centres undefined),8.2 µM (active),
COc1ccc(Nc2nc3cc(C)ccc3cc2C#N)cc1,14.6 µM (active),
CCCN1C(=O)C(Cc2nc3ccccc3c(=O)n2CC)c2cc(Br)ccc21 (centres undefined),,2.23%
COc1ccccc1NS(=O)(=O)c1cc([N+](=O)[O-])ccc1N/N=C/c1c(C)[nH]c2ccccc12,3.96 µM (active),
COc1cc(NC(=O)C2=C(N3CCOCC3)/C(=C\c3ccc(N(C)C)cc3)CCC2)cc(OC)c1OC,5.59 µM (active),
N#C/C=C/N1CCN(C(=O)c2ccco2)CC1,,15% [at 36.9 µM]
CCOCCCNC(=O)/C(C#N)=C/c1ccc([N+](=O)[O-])o1,20.6 µM (active),
COc1ccc(N/C=C/C(=O)c2cc(OC)c(OC)c(OC)c2)cc1,0.498 µM (active),
COc1ccc(-c2cnnc(N/N=C/c3ccc(O)c(OC)c3)n2)cc1,9.94 µM (active),
Cc1sc2nc(SCC(=O)N3CCOCC3)[nH]c(=O)c2c1-c1ccccc1,,-14.6%
CN(C)c1ccc(/C=C/c2ccnc3ccc(Br)cc23)cc1,4.61 µM (active),
O=C(CCCCl)Oc1ccc2cc(-c3ccc4ccccc4n3)c(=O)oc2c1,,19.5%
COc1ccc(OCCCC(=O)N2CCN(S(=O)(=O)c3cccc(F)c3)CC2)cc1,,8.38%
N#CC(C(=S)Nc1ccccc1)c1nc2ccccc2[nH]1 (centres undefined),,-11.5%
